Test results taken from article PMC5540273 (PLoS ONE, 2017).

Legend:
Conditions in all cases: concentration: 1 μM, replicates: in singlicate; n = 1
ASK2 = system: T1, ASK2
T1 construct: gene MAP3K6

AURKA = system: AURKA
AURKB = system: AURKB
AURKC = system: AURKC
AXL = system: AXL
BIKE = system: T2, BIKE
T2 construct: gene BMP2K

BLK = system: BLK
BMPR1A = system: BMPR1A
BMPR1B = system: BMPR1B
BMPR2 = system: BMPR2
BMX = system: BMX
BRAF = system: BRAF
BRK = system: T3, BRK
T3 construct: gene PTK6

BRSK1 = system: BRSK1
BRSK2 = system: BRSK2
BTK = system: BTK
BUB1 = system: BUB1
CAMK1B = system: CAMK1B
CAMK1D = system: CAMK1D
CAMK1G = system: CAMK1G
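Also: KINOMEscan kinase panel screen.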

SMILES	%Inh (ASK2) [%]	%Inh (AURKA) [%]	%Inh (AURKB) [%]	%Inh (AURKC) [%]	%Inh (AXL) [%]	%Inh (BIKE) [%]	%Inh (BLK) [%]	%Inh (BMPR1A) [%]	%Inh (BMPR1B) [%]	%Inh (BMPR2) [%]	%Inh (BMX) [%]	%Inh (BRAF) [%]	%Inh (BRK) [%]	%Inh (BRSK1) [%]	%Inh (BRSK2) [%]	%Inh (BTK) [%]	%Inh (BUB1) [%]	%Inh (CAMK1B) [%]	%Inh (CAMK1D) [%]	%Inh (CAMK1G) [%]
CN(C)CCNS(=O)(=O)c1ccc(-c2ccnc3[nH]ccc23)cc1 [GSK977620]	23	2	57	85	93.1	82	6	0	0	0	9	0	16	19	0	0	29	0	66	8
CN1CCN(Cc2ccc(NC(=O)Nc3ccc(N(C)c4ccnc(Nc5ccc(CS(C)(=O)=O)cc5)n4)cc3)cc2)CC1.Cl [GW827654]	4	99.9	99.7	98.5	99.3	93.2	94.1	44	96.2	87	69	0	8	19	10	60	51	42	27	23
CC(=O)Nc1cn2nc(Oc3cccc(NC(=O)c4cccc(C(F)(F)F)c4)c3)ccc2n1	0	0	60	74	51	18	98.2	10	0	0	25	99.7	92.1	0	0	4	0	0	24	0
Nc1ncnc2scc(-c3ccc(NC(=O)Cc4cc(F)ccc4F)cc3)c12.O=C(O)C(F)(F)F [SB-731254-M]	21	53	98.6	45	36	7	36	22	10	0	0	4	6	2	38	0	0	0	11	15
O=C1NC(=O)C(c2ccccc2Cl)=C1Nc1cccc(Cl)c1 [SB-342409]	0	0	22	0	0	15	2	0	0	0	19	0	22	0	0	0	22	3	21	18
Nc1ncc(-c2cn[nH]c2)c2scc(-c3ccc4c(c3)CCN4C(=O)Cc3ccccc3)c12 [GSK2593067]	21	13	98.6	87	98.8	67	96	0	0	0	31	0	96.1	0	0	0	11	0	11	19
CN(c1ccc(NC(=O)N2CCN(CCCN3CCOCC3)CC2)cc1)c1ccnc(Nc2ccc(CS(C)(=O)=O)cc2)n1.Cl [GW830899]	0	84	76	75	2	86	0	6	7	0	0	0	27	83	25	0	0	0	5	0
CN(C)CCOc1ccc(-c2cc(-c3ccc(Cl)c(O)c3)c(-c3ccncc3)[nH]2)cc1.Cl.Cl [SB-684387]	0	21	0	0	0	0	64	90.6	29	10	27	96.6	75	0	0	0	83	40	23	0
CCNc1nccc(-c2c(-c3ccc(F)cc3)ncn2C2CCN(C)CC2)n1	0	0	0	8	0	13	3	0	0	0	6	0	0	0	0	0	63	0	17	5
O=C(O)C(F)(F)F.O=c1[nH]ccc2nc(N[C@@H]3CCNC3)nc(Nc3cc(Cl)cc(Cl)c3)c12 [GSK2188764]	4	97.3	75	69	92.1	97.6	0	0	0	70	27	0	5	19	8	0	99.2	100	97.9	72
O=C(O)C(F)(F)F.O=c1[nH]ccc2nc(N[C@@H]3CCNC3)nc(Nc3ccc4c(c3)S(=O)(=O)CC4)c12 [GSK2181306]	38	83	72	87	100	98.8	28	0	7	99.5	24	0	18	52	46	29	90.5	98.7	98.6	82
Cc1ccc(NC(=O)c2cccc(N3CCCCC3)c2)cc1-c1ccc(C(=O)NCC2CC2)cc1 [GSK1917008]	11	0	0	7	5	13	72	0	2	0	26	88	22	6	3	0	23	27	11	0
Cc1ccc(Nc2ccnc(Nc3ccc(C)c(F)c3)n2)cc1O.Cl [GW582868]	0	0	0	19	32	29	51	7	30	7	12	50	50	0	0	0	44	34	0	0
CCn1c(-c2nonc2N)nc2c(-c3ccccc3)ncc(OCCCN)c21.O=C(O)C(F)(F)F.O=C(O)C(F)(F)F [GSK260205]	0	0	36	0	0	8	20	0	0	2	0	0	0	0	0	0	96.2	7	6	4
c1ccc(Oc2ccc(Nc3ccnc4cc(-c5ccc(CN6CCCCC6)o5)ccc34)cc2)nc1 [GW567143]	24	10	80	44	8	8	95.5	0	0	0	6	2	96.5	6	0	0	18	0	19	0
O=C(Nc1c(F)cccc1F)c1cc(C(=O)c2ccccc2F)c[nH]1 [GSK1326180]	0	0	0	0	24	0	0	6	0	1	18	0	11	0	0	0	31	33	13	6
